# Assay results taken from the supplement of paper PMC10849652.
# About 7,900 targets were measured; listed, in parts, are those with a hit and a random draw of the rest. About 0.6% of all pairs of compound and target were hits. A number with no mark means an inactive call.
# Experiments:
# Assay in all cases: log2 fold change, soluble protein after heating vs DMSO (PISA); higher = thermal stabilisation; K562 cells, 10 uM, 30 min; active = over 0.2 and 3.5 SD of the protein, either way, in both replicates (recomputed)
# [1] = compound: CS(=O)(=O)c1ccc(-c2cnc(N)c(C(=O)Nc3ccccc3)n2)cc1
# How it was run: (§1)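 K562 cells (2×10^6 cells/mL) were treated with 10 μM compound for 30 min, and aliquots were heated for 3 min over 48°C-58°C. Pooled aliquots were extracted in PBS with 0.5% NP-40 at 4°C, and the supernatant after 21,000xg for 90 min was measured by TMTpro 16plex LC-MS/MS with channel sums equalised. Reported thermal stability, relative to control samples and from duplicates, is a log2 fold change.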
# crizotinib = compound: C[C@@H](Oc1cc(-c2cnn(C3CCNCC3)c2)cnc1N)c1c(Cl)ccc(F)c1Cl [crizotinib]
# How it was run: as §1
# [2] = compound: C[C@@H]1COCCN1C2=NC(=NC(=C2)C3(CC3)S(=O)(=O)C)C4=C5C=CNC5=CC=C4
# How it was run: as §1
# [3] = compound: C[C@H](C1=CC=C(C=C1)C(=O)NC2=C3C=CNC3=NC=C2)N
# How it was run: as §1
# duvelisib = compound: C[C@H](Nc1ncnc2nc[nH]c12)c1cc2cccc(Cl)c2c(=O)n1-c1ccccc1 [duvelisib]
# How it was run: as §1
# gandotinib = compound: Cc1cc(Nc2cc(CN3CCOCC3)c3nc(C)c(Cc4ccc(Cl)cc4F)n3n2)n[nH]1 [gandotinib]
# How it was run: as §1
# tozasertib = compound: Cc1cc(Nc2cc(N3CCN(C)CC3)nc(Sc3ccc(NC(=O)C4CC4)cc3)n2)n[nH]1 [tozasertib]
# How it was run: as §1
# [4] = compound: Cc1cc(SCc2sc(-c3ccc(C(F)(F)F)cc3)nc2C)ccc1OCC(=O)O
# How it was run: as §1
# doramapimod = compound: Cc1ccc(-n2nc(C(C)(C)C)cc2NC(=O)Nc2ccc(OCCN3CCOCC3)c3ccccc23)cc1 [doramapimod]
# How it was run: as §1
# ispinesib = compound: Cc1ccc(C(=O)N(CCCN)[C@@H](c2nc3cc(Cl)ccc3c(=O)n2Cc2ccccc2)C(C)C)cc1 [ispinesib]
# How it was run: as §1
# UniProt P02545, sequence (P02545 whole entry, looked up): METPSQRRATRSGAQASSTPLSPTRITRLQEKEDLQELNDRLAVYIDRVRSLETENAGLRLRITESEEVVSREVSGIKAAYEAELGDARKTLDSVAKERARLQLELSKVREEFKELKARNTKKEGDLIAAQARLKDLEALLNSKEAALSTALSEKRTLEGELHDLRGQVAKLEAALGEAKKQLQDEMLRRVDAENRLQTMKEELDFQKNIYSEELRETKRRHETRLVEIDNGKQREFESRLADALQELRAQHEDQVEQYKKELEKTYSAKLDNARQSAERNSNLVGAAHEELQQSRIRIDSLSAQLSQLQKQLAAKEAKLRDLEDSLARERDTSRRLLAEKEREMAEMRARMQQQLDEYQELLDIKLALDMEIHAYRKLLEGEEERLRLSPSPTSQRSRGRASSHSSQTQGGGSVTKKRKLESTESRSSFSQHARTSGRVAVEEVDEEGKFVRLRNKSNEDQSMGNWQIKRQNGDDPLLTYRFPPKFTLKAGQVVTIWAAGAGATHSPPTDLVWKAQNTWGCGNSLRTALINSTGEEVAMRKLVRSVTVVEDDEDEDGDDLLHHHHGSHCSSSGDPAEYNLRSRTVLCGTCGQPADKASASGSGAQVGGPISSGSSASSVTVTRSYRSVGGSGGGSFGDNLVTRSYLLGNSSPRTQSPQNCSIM
# UniProt P07948, sequence (P07948 whole entry, looked up): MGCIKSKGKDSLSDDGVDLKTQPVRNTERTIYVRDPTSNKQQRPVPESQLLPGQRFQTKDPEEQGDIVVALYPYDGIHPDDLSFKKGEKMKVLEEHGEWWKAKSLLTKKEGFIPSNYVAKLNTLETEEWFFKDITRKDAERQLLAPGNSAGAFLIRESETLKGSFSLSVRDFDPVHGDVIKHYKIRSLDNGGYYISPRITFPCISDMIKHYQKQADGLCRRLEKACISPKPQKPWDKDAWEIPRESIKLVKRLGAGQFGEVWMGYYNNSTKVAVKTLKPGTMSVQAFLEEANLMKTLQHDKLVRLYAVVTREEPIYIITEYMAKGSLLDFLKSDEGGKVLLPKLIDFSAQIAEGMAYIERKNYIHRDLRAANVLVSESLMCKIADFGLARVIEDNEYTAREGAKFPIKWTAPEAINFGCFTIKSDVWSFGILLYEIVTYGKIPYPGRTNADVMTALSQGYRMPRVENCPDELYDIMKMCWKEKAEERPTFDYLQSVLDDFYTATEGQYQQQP
# UniProt Q92604, sequence (Q92604 whole entry, looked up): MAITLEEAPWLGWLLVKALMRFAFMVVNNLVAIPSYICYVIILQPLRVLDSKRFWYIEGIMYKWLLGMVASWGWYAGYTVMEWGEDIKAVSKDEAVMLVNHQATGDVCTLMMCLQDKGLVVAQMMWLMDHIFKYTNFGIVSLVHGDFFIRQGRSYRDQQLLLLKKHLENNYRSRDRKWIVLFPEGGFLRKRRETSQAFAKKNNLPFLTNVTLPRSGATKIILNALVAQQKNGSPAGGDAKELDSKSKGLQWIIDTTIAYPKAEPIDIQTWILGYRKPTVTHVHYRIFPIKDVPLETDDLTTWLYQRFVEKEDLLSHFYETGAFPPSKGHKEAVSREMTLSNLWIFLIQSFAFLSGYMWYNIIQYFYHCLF
# UniProt Q14693, sequence (Q14693 whole entry, looked up): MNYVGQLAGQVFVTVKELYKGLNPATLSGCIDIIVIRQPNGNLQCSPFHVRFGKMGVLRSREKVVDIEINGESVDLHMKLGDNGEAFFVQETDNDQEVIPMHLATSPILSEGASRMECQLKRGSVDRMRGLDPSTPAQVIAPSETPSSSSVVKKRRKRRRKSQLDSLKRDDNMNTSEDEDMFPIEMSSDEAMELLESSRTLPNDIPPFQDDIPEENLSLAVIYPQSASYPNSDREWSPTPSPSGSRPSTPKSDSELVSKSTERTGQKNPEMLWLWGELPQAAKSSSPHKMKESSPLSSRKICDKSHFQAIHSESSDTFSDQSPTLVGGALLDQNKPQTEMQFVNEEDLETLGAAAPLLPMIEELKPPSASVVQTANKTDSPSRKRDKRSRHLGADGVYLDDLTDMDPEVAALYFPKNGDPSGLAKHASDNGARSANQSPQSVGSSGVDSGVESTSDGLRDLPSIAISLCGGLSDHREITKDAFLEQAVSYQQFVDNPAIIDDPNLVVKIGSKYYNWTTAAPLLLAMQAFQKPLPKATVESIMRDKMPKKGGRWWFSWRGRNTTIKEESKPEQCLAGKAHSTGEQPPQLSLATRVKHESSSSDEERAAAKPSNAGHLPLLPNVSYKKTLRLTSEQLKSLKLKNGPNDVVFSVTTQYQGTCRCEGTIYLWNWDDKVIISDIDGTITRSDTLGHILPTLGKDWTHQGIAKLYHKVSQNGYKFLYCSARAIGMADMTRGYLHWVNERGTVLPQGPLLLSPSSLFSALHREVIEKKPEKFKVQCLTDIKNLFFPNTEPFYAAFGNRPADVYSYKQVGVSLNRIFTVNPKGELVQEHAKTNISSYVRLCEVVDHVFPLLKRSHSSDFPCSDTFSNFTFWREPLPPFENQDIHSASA
# UniProt O95819, sequence (O95819 whole entry, looked up): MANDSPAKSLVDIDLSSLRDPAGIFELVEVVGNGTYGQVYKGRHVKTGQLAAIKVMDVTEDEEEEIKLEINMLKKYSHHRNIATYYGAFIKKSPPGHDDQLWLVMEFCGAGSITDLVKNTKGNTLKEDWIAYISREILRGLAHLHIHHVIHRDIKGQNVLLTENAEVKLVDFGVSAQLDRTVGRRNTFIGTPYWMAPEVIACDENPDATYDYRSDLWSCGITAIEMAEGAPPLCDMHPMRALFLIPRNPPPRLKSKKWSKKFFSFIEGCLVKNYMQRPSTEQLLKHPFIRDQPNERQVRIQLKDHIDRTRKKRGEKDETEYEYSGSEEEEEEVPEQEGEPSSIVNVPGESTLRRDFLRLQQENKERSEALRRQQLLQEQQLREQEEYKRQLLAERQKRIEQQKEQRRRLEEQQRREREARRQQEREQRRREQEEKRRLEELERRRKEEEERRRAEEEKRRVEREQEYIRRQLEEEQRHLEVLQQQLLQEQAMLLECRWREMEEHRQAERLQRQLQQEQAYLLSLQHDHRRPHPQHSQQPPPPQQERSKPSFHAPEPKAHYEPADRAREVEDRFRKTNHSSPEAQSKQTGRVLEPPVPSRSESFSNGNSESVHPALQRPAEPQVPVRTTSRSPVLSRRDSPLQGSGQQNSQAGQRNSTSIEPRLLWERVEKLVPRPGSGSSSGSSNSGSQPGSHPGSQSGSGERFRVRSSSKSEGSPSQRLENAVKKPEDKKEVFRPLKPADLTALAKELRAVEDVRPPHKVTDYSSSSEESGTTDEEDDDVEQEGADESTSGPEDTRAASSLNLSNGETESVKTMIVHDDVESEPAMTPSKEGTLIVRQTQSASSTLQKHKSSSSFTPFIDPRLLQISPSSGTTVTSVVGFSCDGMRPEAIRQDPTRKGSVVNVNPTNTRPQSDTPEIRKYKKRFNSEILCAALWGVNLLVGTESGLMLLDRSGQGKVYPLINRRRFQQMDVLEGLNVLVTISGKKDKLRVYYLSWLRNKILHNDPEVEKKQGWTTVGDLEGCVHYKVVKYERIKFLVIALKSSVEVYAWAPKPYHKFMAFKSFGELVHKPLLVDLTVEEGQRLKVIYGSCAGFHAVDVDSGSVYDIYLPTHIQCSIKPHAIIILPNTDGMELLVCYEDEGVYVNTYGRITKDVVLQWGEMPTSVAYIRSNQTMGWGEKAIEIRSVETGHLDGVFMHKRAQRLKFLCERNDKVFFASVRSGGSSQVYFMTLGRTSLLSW
# UniProt Q6P9B6, sequence (Q6P9B6 whole entry, looked up): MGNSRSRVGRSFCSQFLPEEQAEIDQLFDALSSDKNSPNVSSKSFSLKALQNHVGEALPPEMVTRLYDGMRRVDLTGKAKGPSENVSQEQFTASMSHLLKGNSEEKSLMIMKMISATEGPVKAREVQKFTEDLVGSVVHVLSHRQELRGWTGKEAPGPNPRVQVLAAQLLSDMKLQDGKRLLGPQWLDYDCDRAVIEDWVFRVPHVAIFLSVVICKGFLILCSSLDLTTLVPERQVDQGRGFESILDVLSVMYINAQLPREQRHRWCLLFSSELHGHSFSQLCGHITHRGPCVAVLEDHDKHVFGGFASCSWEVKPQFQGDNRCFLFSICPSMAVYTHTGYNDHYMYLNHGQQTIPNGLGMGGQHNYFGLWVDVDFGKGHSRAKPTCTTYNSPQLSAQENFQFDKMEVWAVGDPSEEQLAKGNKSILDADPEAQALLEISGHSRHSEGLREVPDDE
# UniProt Q15528, sequence (Q15528 whole entry, looked up): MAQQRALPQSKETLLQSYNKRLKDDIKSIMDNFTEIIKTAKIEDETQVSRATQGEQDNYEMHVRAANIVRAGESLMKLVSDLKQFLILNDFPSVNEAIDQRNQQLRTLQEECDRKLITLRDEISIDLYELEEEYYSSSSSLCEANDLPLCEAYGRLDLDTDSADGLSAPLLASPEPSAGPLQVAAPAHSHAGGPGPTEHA
# UniProt Q9H3F6, sequence (Q9H3F6 whole entry, looked up): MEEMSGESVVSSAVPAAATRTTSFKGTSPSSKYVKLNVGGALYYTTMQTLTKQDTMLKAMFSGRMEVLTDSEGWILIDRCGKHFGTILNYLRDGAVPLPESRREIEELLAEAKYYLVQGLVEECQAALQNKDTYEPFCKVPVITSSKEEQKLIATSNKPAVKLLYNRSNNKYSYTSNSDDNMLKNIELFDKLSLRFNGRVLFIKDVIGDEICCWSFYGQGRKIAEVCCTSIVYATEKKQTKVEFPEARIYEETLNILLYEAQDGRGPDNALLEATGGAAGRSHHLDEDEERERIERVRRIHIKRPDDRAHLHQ
# UniProt P33947, sequence (P33947 whole entry, looked up): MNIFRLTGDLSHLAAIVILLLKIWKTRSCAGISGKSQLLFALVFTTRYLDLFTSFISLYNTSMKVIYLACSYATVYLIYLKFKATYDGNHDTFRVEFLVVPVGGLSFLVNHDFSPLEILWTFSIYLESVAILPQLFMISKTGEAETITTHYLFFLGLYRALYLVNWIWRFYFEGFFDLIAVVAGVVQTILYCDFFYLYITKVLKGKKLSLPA
Target,log2 fold change [1],log2 fold change (crizotinib),log2 fold change [2],log2 fold change [3],log2 fold change (duvelisib),log2 fold change (gandotinib),log2 fold change (tozasertib),log2 fold change [4],log2 fold change (doramapimod),log2 fold change (ispinesib)
JAK3 (UniProt P52333),0.001,0.048,0.142,-0.062,0.133,-0.132,0.032,0.135,-0.071,0.087
MIA2 (UniProt Q96PC5),0.001,0.015,0.006,-0.059,-0.077,-0.034,0.09,0.044,-0.01,0.011
LMNA (UniProt P02545),-0.054,0.064,0.102,-0.231 (active),-0.013,-0.098,0.069,-0.035,0.018,0.214 (active)
LARP1 (UniProt Q6PKG0),-0.04,-0.097,-0.172,0.134,-0.121,0.026,-0.001,0.01,0.06,-0.166
KCTD10 (UniProt Q9H3F6),-0.035,0.097,-0.027,-0.13,0.05,0.042,0.035,-0.01,-0.042,0.108
ITM2B (UniProt Q9Y287),0.065,-0.193,-0.032,0.038,-0.15,,0.033,-0.032,0.043,0.131
MAML1 (UniProt Q92585),-0.022,0.074,0.053,-0.056,,,,,-0.038,-0.006
ILF3 (UniProt Q12906),-0.152,-0.201,-0.284,,,,,,0.026,
MARCHF3 (UniProt Q86UD3),0.243,,0.029,,,,,,,
ILRUN (UniProt Q9H6K1),-0.033,0.115,0.028,-0.038,0.021,,-0.087,0.029,0.005,0.032
IL10RB (UniProt Q08334),0.004,0.009,-0.031,,0.018,-0.238,-0.122,0.089,-0.007,
MAGOHB (UniProt Q96A72),0.005,0.324 (active),0.013,-0.131,0.039,0.084,0.141,0.05,-0.016,0.076
MAPK14 (UniProt Q16539),0.023,-0.062,,0.018,-0.129,-0.099,-0.066,0.015,,-0.069
LUM (UniProt P51884),-0.011,0.352,-0.146,0.217,0.021,,-0.182,-0.135,0.168,-0.007
KLHL18 (UniProt O94889),0.092,,0.078,-0.084,0.049,-0.561 (active),-0.108,0.02,,0.028
MAP4K4 isoform 3 (UniProt O95819),-0.058,,0.002,-0.055,0.091,0.311,-0.169,0.017,-0.156,-0.05
INTS5 (UniProt Q6P9B9),0.029,-0.013,0.058,,0.047,,0.076,0.008,0.006,0.025
LPGAT1 (UniProt Q92604),-0.01,-0.101,0.073,0.015,-0.02,,-0.088,0.16,-0.038,-0.237

Target,log2 fold change [1],log2 fold change (crizotinib),log2 fold change [2],log2 fold change [3],log2 fold change (duvelisib),log2 fold change (gandotinib),log2 fold change (tozasertib),log2 fold change [4],log2 fold change (doramapimod),log2 fold change (ispinesib)
MAP3K20 isoform 2 (UniProt Q9NYL2),0.038,-0.182,0.082,,,,-0.191,,0.096,
MED12 isoform 2 (UniProt Q93074),-0.088,-0.088,0.207,,0.068,-0.009,0.012,0.048,0.095,-0.117
MARK2 (UniProt E9PC69),0.068,-0.323,-0.049,0.15,-0.181,,-0.263,0.12,0.119,-0.232
MED8 isoform 2 (UniProt Q96G25),0.021,0.037,-0.049,-0.077,0.029,,,-0.079,-0.031,0.012
LPIN1 isoform 7 (UniProt Q14693),0,-0.184,-0.034,0.031,-0.052,-0.079,-0.021,-0.043,0.067,-0.037
MCM10 (UniProt Q7L590),-0.171,-0.015,-0.102,,,0.092,0.144,,-0.01,
LSR (UniProt M0QZL9),-0.03,,0.118,,,,,,,
MAPK12 (UniProt P53778),-0.005,,0.105,-0.106,-0.005,0.037,0.099,0.01,,-0.036
MED22 (UniProt Q15528),0.013,-0.082,0.027,0.027,0.158,,-0.036,0.049,0.027,-0.098
MED7 (UniProt O43513),-0.03,0.11,-0.031,-0.081,-0.046,,0.004,0.049,-0.199,0.017
KDELR2 (UniProt P33947),0.056,0.035,0.205,-0.096,0.099,-0.107,-0.027,-0.007,0.016,0.016
MAPK14 isoform 2 (UniProt Q16539),0.087,-0.062,-0.018,-0.013,-0.072,-0.022,0.031,0.017,,-0.038
MEAK7 (UniProt Q6P9B6),-0.005,-0.259 (active),0.049,0.005,0.121,-0.224,0.018,0.024,0.031,-0.139
KRAS isoform 2 (UniProt P01116),0.03,0.024,-0.016,0.019,-0.084,-0.05,-0.079,-0.018,-0.019,-0.09
MASTL (UniProt Q96GX5),-0.058,0.092,0.179,0.046,-0.199,,,-0.12,-0.075,0.099
LYN isoform 2 (UniProt P07948),-0.791 (active),-0.211,-0.281,-0.294,,,,,0.159,
LPIN3 isoform 2 (UniProt Q9BQK8),0.016,,0.125,0.011,0.002,-0.059,-0.065,0.015,,-0.037
KMT2C isoform 3 (UniProt Q8NEZ4),0.013,,0.021,0.022,0.134,-0.106,0.063,-0.048,,-0.235
